Measured values as given in PMC11006913.
Residue numbers refer to the chain shown, from its start.

These sequences were tested against T1, NKX2-4 (Homo sapiens, UniProt Q9H2Z4 175-261) (assay: PBM; 200 nM protein, PBS). Conditions: dsDNA, one strand shown.
T1 sequence: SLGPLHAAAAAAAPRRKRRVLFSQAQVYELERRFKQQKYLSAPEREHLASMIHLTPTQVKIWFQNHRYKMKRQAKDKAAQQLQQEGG

Going from TACCGGTA to ATCGGTGG, the binding signal falls from 9.94 upbm affinity estimate (log intensity, higher = more binding, comparable within an allelic series) to 9.38 upbm affinity estimate (log intensity, higher = more binding, comparable within an allelic series).

Going from CTCTTAAG to ACACTTGA, the binding signal rises from 12.3 upbm affinity estimate (log intensity, higher = more binding, comparable within an allelic series) to 12.6 upbm affinity estimate (log intensity, higher = more binding, comparable within an allelic series).

Going from CGTGCGGC to AGTACTTG, the binding signal rises from 9.44 upbm affinity estimate (log intensity, higher = more binding, comparable within an allelic series) to 12.4 upbm affinity estimate (log intensity, higher = more binding, comparable within an allelic series).

Going from ACACTTCA to ACGGCCTG, the binding signal falls from 12.5 upbm affinity estimate (log intensity, higher = more binding, comparable within an allelic series) to 9.65 upbm affinity estimate (log intensity, higher = more binding, comparable within an allelic series).

First: GTACTTCA
Second: AGTCCGGG
The binding signal of the first is higher: 12.6 upbm affinity estimate (log intensity, higher = more binding, comparable within an allelic series) for the first, 9.52 upbm affinity estimate (log intensity, higher = more binding, comparable within an allelic series) for the second.

Compared with AAGTGCCC, CCACTCGA is higher in binding signal: 12.3 upbm affinity estimate (log intensity, higher = more binding, comparable within an allelic series) for the first, 12.4 upbm affinity estimate (log intensity, higher = more binding, comparable within an allelic series) for the second.

Compared with TACTTGAA, CACTTCAA is lower in binding signal: 12.6 upbm affinity estimate (log intensity, higher = more binding, comparable within an allelic series) for the first, 12.5 upbm affinity estimate (log intensity, higher = more binding, comparable within an allelic series) for the second.

Compared with TAAGTGTA, CAAGTACC is higher in binding signal: 12.3 upbm affinity estimate (log intensity, higher = more binding, comparable within an allelic series) for the first, 12.4 upbm affinity estimate (log intensity, higher = more binding, comparable within an allelic series) for the second.

First: CGGTGCAG
Second: CACTCGAA
The binding signal of the first is lower: 9.46 upbm affinity estimate (log intensity, higher = more binding, comparable within an allelic series) for the first, 12.5 upbm affinity estimate (log intensity, higher = more binding, comparable within an allelic series) for the second.

First: CACTTCAG
Second: GTCAAGTA
The binding signal of the first is higher: 12.4 upbm affinity estimate (log intensity, higher = more binding, comparable within an allelic series) for the first, 12.3 upbm affinity estimate (log intensity, higher = more binding, comparable within an allelic series) for the second.

What follows are sequences tested against HOXB9 (Homo sapiens, UniProt P17482 171-250) (assay: PBM; 200 nM protein, PBS). Conditions: dsDNA, one strand shown.
HOXB9, sequence (P17482 171-250): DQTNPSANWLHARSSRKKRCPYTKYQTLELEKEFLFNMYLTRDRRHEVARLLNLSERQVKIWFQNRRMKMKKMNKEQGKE

Going from CATGCGCC to CGTGCACG, the binding signal rises from 8.56 upbm affinity estimate (log intensity, higher = more binding, comparable within an allelic series) to 8.75 upbm affinity estimate (log intensity, higher = more binding, comparable within an allelic series).

In the case of CCAGCCAG, the binding signal was 8.34 upbm affinity estimate (log intensity, higher = more binding, comparable within an allelic series).

The sequences below were run against T2, NKX2-6 (Homo sapiens, UniProt A6NCS4 118-204, R150C) (assay: PBM; 200 nM protein, PBS). Conditions: dsDNA, one strand shown.
T2 sequence: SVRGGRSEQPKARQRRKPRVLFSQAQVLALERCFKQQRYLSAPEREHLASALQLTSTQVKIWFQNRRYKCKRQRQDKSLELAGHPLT

Compared with CCTCTTGA, AAGTGGTC is higher in binding signal: 11.7 upbm affinity estimate (log intensity, higher = more binding, comparable within an allelic series) for the first, 11.8 upbm affinity estimate (log intensity, higher = more binding, comparable within an allelic series) for the second.

Going from TCAAGTGA to CTCAAGTA, the binding signal rises from 11.7 upbm affinity estimate (log intensity, higher = more binding, comparable within an allelic series) to 11.8 upbm affinity estimate (log intensity, higher = more binding, comparable within an allelic series).

First: CACTTGAA
Second: ACACTTGA
The binding signal of the first is higher: 12.2 upbm affinity estimate (log intensity, higher = more binding, comparable within an allelic series) for the first, 12 upbm affinity estimate (log intensity, higher = more binding, comparable within an allelic series) for the second.

Going from AGTACTTG to GTACTTCA, the binding signal rises from 11.6 upbm affinity estimate (log intensity, higher = more binding, comparable within an allelic series) to 11.7 upbm affinity estimate (log intensity, higher = more binding, comparable within an allelic series).

Going from AAGTGGAC to AAGTGCCC, the binding signal falls from 11.8 upbm affinity estimate (log intensity, higher = more binding, comparable within an allelic series) to 11.6 upbm affinity estimate (log intensity, higher = more binding, comparable within an allelic series).

CCACTCGA and TACTTGAA are the same in binding signal: 11.6 upbm affinity estimate (log intensity, higher = more binding, comparable within an allelic series) for the first, 11.6 upbm affinity estimate (log intensity, higher = more binding, comparable within an allelic series) for the second.

Compared with CACTTCAA, TAAGTGTA is higher in binding signal: 11.6 upbm affinity estimate (log intensity, higher = more binding, comparable within an allelic series) for the first, 11.7 upbm affinity estimate (log intensity, higher = more binding, comparable within an allelic series) for the second.

In the case of CAAGTACC, the binding signal was 11.6 upbm affinity estimate (log intensity, higher = more binding, comparable within an allelic series).

Each sequence was assayed against MSX2 (Homo sapiens, UniProt P35548 130-214, R199I) (assay: PBM; 200 nM protein, PBS). Conditions: dsDNA, one strand shown.
MSX2 (Homo sapiens, UniProt P35548 130-214, R199I), sequence (P35548 130-214 R199I): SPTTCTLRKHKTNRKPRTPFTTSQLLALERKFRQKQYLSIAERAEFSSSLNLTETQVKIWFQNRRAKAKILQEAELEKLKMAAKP

Compared with CTGGCCAG, CACGGGCC is lower in binding signal: 9.71 upbm affinity estimate (log intensity, higher = more binding, comparable within an allelic series) for the first, 9.44 upbm affinity estimate (log intensity, higher = more binding, comparable within an allelic series) for the second.

With CCGGTGGC the binding signal was 9.47 upbm affinity estimate (log intensity, higher = more binding, comparable within an allelic series).

Each sequence was assayed against HOXD13 (Homo sapiens, UniProt P35453 263-343, T313R) (assay: PBM; 200 nM protein, PBS). Conditions: dsDNA, one strand shown.
HOXD13 (Homo sapiens, UniProt P35453 263-343, T313R), sequence (P35453 263-343 T313R): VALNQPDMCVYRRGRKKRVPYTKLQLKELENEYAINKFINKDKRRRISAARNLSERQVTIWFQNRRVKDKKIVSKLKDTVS

Going from CCGACCTC to CCGGTGGC, the binding signal falls from 9.52 upbm affinity estimate (log intensity, higher = more binding, comparable within an allelic series) to 9.44 upbm affinity estimate (log intensity, higher = more binding, comparable within an allelic series).

CCAGCCAG was tested, and the binding signal was 9.41 upbm affinity estimate (log intensity, higher = more binding, comparable within an allelic series).

What follows are sequences tested against T3, NKX2-6 (Homo sapiens, UniProt A6NCS4 118-204) (assay: PBM; 200 nM protein, PBS). Conditions: dsDNA, one strand shown.
T3 sequence: T2 sequence with C33R

CCTCTTGA and CCTCTTAA are the same in binding signal: 13.4 upbm affinity estimate (log intensity, higher = more binding, comparable within an allelic series) for the first, 13.4 upbm affinity estimate (log intensity, higher = more binding, comparable within an allelic series) for the second.

First: AAGTGGTC
Second: TCAAGTGA
The binding signal of the first is lower: 13.4 upbm affinity estimate (log intensity, higher = more binding, comparable within an allelic series) for the first, 13.5 upbm affinity estimate (log intensity, higher = more binding, comparable within an allelic series) for the second.

Going from CTCAAGTA to CACTTGAA, the binding signal rises from 13.6 upbm affinity estimate (log intensity, higher = more binding, comparable within an allelic series) to 13.9 upbm affinity estimate (log intensity, higher = more binding, comparable within an allelic series).

Compared with CTCTTAAG, ACACTTGA is higher in binding signal: 13.5 upbm affinity estimate (log intensity, higher = more binding, comparable within an allelic series) for the first, 13.9 upbm affinity estimate (log intensity, higher = more binding, comparable within an allelic series) for the second.

Going from AGTACTTG to ACACTTCA, the binding signal falls from 13.5 upbm affinity estimate (log intensity, higher = more binding, comparable within an allelic series) to 13.3 upbm affinity estimate (log intensity, higher = more binding, comparable within an allelic series).

GTACTTCA and AAGTGGAC are the same in binding signal: 13.4 upbm affinity estimate (log intensity, higher = more binding, comparable within an allelic series) for the first, 13.4 upbm affinity estimate (log intensity, higher = more binding, comparable within an allelic series) for the second.

First: CCGACGCC
Second: TACTTGAA
The binding signal of the first is lower: 8.94 upbm affinity estimate (log intensity, higher = more binding, comparable within an allelic series) for the first, 13.4 upbm affinity estimate (log intensity, higher = more binding, comparable within an allelic series) for the second.

TAAGTGTA and CACTTCAG are the same in binding signal: 13.4 upbm affinity estimate (log intensity, higher = more binding, comparable within an allelic series) for the first, 13.4 upbm affinity estimate (log intensity, higher = more binding, comparable within an allelic series) for the second.

GTCAAGTA was tested, and the binding signal was 13.4 upbm affinity estimate (log intensity, higher = more binding, comparable within an allelic series).

The sequences below were run against HOXD13 (Homo sapiens, UniProt P35453 263-343) (assay: PBM; 200 nM protein, PBS). Conditions: dsDNA, one strand shown.
HOXD13 (Homo sapiens, UniProt P35453 263-343), sequence (P35453 263-343): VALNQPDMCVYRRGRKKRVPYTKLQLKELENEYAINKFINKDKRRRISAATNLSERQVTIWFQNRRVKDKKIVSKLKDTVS

Compared with CCGACCTC, CCGGTGGC is lower in binding signal: 9.45 upbm affinity estimate (log intensity, higher = more binding, comparable within an allelic series) for the first, 9.29 upbm affinity estimate (log intensity, higher = more binding, comparable within an allelic series) for the second.

For CCAGCCAG, the binding signal was 9.59 upbm affinity estimate (log intensity, higher = more binding, comparable within an allelic series).

What follows are sequences tested against MSX2 (Homo sapiens, UniProt P35548 130-214) (assay: PBM; 200 nM protein, PBS). Conditions: dsDNA, one strand shown.
MSX2 (Homo sapiens, UniProt P35548 130-214), sequence (P35548 130-214): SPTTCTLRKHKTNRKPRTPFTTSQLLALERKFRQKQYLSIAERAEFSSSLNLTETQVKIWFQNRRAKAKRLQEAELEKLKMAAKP

First: CTGGCCAG
Second: CACGGGCC
The binding signal of the first is higher: 9.79 upbm affinity estimate (log intensity, higher = more binding, comparable within an allelic series) for the first, 9.39 upbm affinity estimate (log intensity, higher = more binding, comparable within an allelic series) for the second.

In the case of CCGGTGGC, the binding signal was 9.56 upbm affinity estimate (log intensity, higher = more binding, comparable within an allelic series).

Each sequence was assayed against T4, NKX2-4 (Homo sapiens, UniProt Q9H2Z4 175-261, R246Q) (assay: PBM; 200 nM protein, PBS). Conditions: dsDNA, one strand shown.
T4 sequence: T1 sequence with R72Q

Compared with CCTCTTGA, CCTCTTAA is lower in binding signal: 13.2 upbm affinity estimate (log intensity, higher = more binding, comparable within an allelic series) for the first, 12.9 upbm affinity estimate (log intensity, higher = more binding, comparable within an allelic series) for the second.

First: TCAAGTGA
Second: CTCAAGTA
The binding signal of the first is lower: 13.1 upbm affinity estimate (log intensity, higher = more binding, comparable within an allelic series) for the first, 13.3 upbm affinity estimate (log intensity, higher = more binding, comparable within an allelic series) for the second.

Compared with ACTTGAGA, CACTTGAA is higher in binding signal: 13.1 upbm affinity estimate (log intensity, higher = more binding, comparable within an allelic series) for the first, 13.5 upbm affinity estimate (log intensity, higher = more binding, comparable within an allelic series) for the second.

First: TACCGGTA
Second: ATCGGTGG
The binding signal of the first is higher: 10.1 upbm affinity estimate (log intensity, higher = more binding, comparable within an allelic series) for the first, 9.32 upbm affinity estimate (log intensity, higher = more binding, comparable within an allelic series) for the second.

First: CTCTTAAG
Second: ACACTTGA
The binding signal of the first is lower: 12.9 upbm affinity estimate (log intensity, higher = more binding, comparable within an allelic series) for the first, 13.4 upbm affinity estimate (log intensity, higher = more binding, comparable within an allelic series) for the second.

First: CGTGCGGC
Second: AGTACTTG
The binding signal of the first is lower: 9.47 upbm affinity estimate (log intensity, higher = more binding, comparable within an allelic series) for the first, 13 upbm affinity estimate (log intensity, higher = more binding, comparable within an allelic series) for the second.

Going from ACACTTCA to ACGGCCTG, the binding signal falls from 13.1 upbm affinity estimate (log intensity, higher = more binding, comparable within an allelic series) to 9.71 upbm affinity estimate (log intensity, higher = more binding, comparable within an allelic series).

First: GTACTTCA
Second: AGTCCGGG
The binding signal of the first is higher: 13.2 upbm affinity estimate (log intensity, higher = more binding, comparable within an allelic series) for the first, 9.63 upbm affinity estimate (log intensity, higher = more binding, comparable within an allelic series) for the second.

Compared with AAGTGCCC, CCACTCGA is higher in binding signal: 13 upbm affinity estimate (log intensity, higher = more binding, comparable within an allelic series) for the first, 13.1 upbm affinity estimate (log intensity, higher = more binding, comparable within an allelic series) for the second.

Compared with TACTTGAA, CACTTCAA is lower in binding signal: 13.3 upbm affinity estimate (log intensity, higher = more binding, comparable within an allelic series) for the first, 13.1 upbm affinity estimate (log intensity, higher = more binding, comparable within an allelic series) for the second.

TAAGTGTA and CAAGTACC are the same in binding signal: 12.9 upbm affinity estimate (log intensity, higher = more binding, comparable within an allelic series) for the first, 12.9 upbm affinity estimate (log intensity, higher = more binding, comparable within an allelic series) for the second.

Going from CGGTGCAG to CACTCGAA, the binding signal rises from 9.48 upbm affinity estimate (log intensity, higher = more binding, comparable within an allelic series) to 13.1 upbm affinity estimate (log intensity, higher = more binding, comparable within an allelic series).

Going from CACTTCAG to GTCAAGTA, the binding signal falls from 13.1 upbm affinity estimate (log intensity, higher = more binding, comparable within an allelic series) to 13 upbm affinity estimate (log intensity, higher = more binding, comparable within an allelic series).
